Experimental data reported in PubChem BioAssay AID624170 (National Center for Advancing Translational Sciences (NCATS), 2012).
Hit rate of the full screen: of about 410,000 compounds, about 850 (0.21%) were called active. Another 2% or so got no clear call; they are omitted. The call rests on the fitted dose curve; in most records, active means well fitted inhibition curve with a large enough effect; inconclusive means small, poorly fitted or top-dose-only effect, or another doubt; inactive means no such curve, though single readings can be large or run the other way. What follows is part of a selection rich in actives, with near analogues and random picks from the rest. Square brackets hold non-standard residues; d marks the D form. Side chains are listed from the residue outwards. Peptide text beside a SMILES is read from it. * marks the point of attachment. X1 = CCC(C)C(N)C1=NC(C(=O)*)CS1; Orn = NCCC[CH](N)C(=O)O

Biological target: Glutaminase kidney isoform, mitochondrial (Homo sapiens) (UniProt O94925)
Sequence (O94925 whole entry, looked up, canonical isoform): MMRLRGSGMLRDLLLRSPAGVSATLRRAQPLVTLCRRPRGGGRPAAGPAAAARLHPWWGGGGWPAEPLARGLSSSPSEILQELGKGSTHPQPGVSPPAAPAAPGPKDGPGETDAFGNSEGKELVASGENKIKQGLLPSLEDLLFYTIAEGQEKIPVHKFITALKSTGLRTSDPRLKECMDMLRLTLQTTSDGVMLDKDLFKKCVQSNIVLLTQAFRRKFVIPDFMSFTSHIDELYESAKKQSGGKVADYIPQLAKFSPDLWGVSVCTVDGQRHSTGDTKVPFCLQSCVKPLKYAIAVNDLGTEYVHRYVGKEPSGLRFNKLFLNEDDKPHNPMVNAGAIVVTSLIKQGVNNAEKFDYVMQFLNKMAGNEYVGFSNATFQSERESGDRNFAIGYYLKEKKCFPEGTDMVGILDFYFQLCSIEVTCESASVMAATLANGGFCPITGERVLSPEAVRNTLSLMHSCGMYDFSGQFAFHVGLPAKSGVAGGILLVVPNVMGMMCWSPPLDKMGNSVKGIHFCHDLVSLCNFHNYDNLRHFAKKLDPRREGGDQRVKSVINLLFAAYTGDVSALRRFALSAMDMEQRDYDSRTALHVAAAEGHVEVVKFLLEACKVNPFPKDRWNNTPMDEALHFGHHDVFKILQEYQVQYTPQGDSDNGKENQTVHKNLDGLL
Test: qHTS for Inhibitors of Glutaminase (GLS)
Conditions: GLS enzymatic activity, qHTS titration; series mostly up to 45.5 µM; activity change, negative = inhibition: at the top concentration
How it was run: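 Glutamate formation by hKGA was monitored fluorometrically using coupled glutamate oxidase, HRP and Amplex Red. Substrate was added as 1 mM L-glutamine solution; incubation was 30 min at RT after an initial read.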
On the % scale 0 is the no-effect control and ±100 the full control effect; potency means the concentration at half of the fitted maximal effect.

Row | SMILES | activity change, negative = inhibition | Potency
1 | C=CC1=C(C(=O)O)N2C(=O)[C@@H](NC(=O)/C(=N/OCC(=O)O)c3csc(N)n3)[C@H]2SC1 |  | 12.6 µM (active)
2 | CC1(C)[C@H](O[C@H]2O[C@H](C(=O)O)[C@@H](O)[C@H](O)[C@H]2O[C@@H]2O[C@H](C(=O)O)[C@@H](O)[C@H](O)[C@H]2O)CC[C@@]2(C)[C@H]1CC[C@]1(C)[C@H]2C(=O)C=C2[C@H]3C[C@@](C)(C(=O)O)CC[C@]3(C)CC[C@]21C | 14.9% (inactive) | 
3 | Cc1nc(N2CCOCC2)c2c(C(=O)NCc3cccc(Cl)c3)c(C)oc2n1 | 0.0319% (inactive) | 
4 | CCOC(=O)c1cc2c(=O)n3ccccc3nc2n(CC2CCCO2)c1=NC(=O)c1ccc(C(C)(C)C)cc1 (stereo unspecified) | 1.12% (inactive) | 
5 | CCOc1ccc(-n2c(C)nc3c(cnn3-c3ccc(C)cc3)c2=O)cc1 | -4.38% (inactive) | 
6 | CC[C@]1([C@H]2O[C@@H]([C@@H]3O[C@](O)(CO)[C@@H](C)C[C@H]3C)C[C@H]2C)CC[C@@H]([C@]2(C)CC[C@@]3(C[C@@H](O)[C@@H](C)[C@@H]([C@H](C)[C@H](OC)[C@H](C)C(=O)O)O3)O2)O1 | 0.877% (inactive) | 
7 | CCN1C(=O)c2ccccc2S(=O)c2ccc(C(=O)NCc3ccc(F)cc3)cc21 (stereo unspecified) | -0.753% (inactive) | 
8 | Cc1ccc(Cl)cc1NC(=O)CCC(=O)N1CC(C)Sc2ccccc21 (stereo unspecified) | 8.36% (inactive) | 
9 | COc1ccc(-n2c(SCC(=O)Nc3ccc(Cl)c(C)c3)nc3n[nH]c(C)c3c2=N)cc1 | -1.2% (inactive) | 
10 | COc1ccc(-n2c(O)c(C=NCC(c3ccco3)N3CCCC3)c3ccccc3c2=O)cc1OC (stereo unspecified) | -0.259% (inactive) | 
11 | O=P(O)(O)OC[C@H](O)CO | -1.43% (inactive) | 
12 | Cc1nnc(C(=O)NC(C)(C)c2nc(C(=O)NCc3ccc(F)cc3)c(O)c(=O)n2C)o1 | 5.68% (inactive) | 
13 | N#C/C(=C\c1cccc(F)c1)c1nc(-c2cc3c(ccc4ccccc43)oc2=O)cs1 | 9.66% (inactive) | 
14 | COc1cc(OC)c(S(=O)(=O)Nc2ccccc2C(=O)O)cc1S(=O)(=O)Nc1ccccc1C(=O)O |  | 5.62 µM (active)
15 | CCC(CCC(C)C1CCC2C3CC=C4CC(O)CC[C@@]4(C)C3CC[C@@]12C)C(C)C (stereo partly specified) | 0.242% (inactive) | 
16 | COc1cc([C@H](Cc2ccccc2)NC(C)=O)oc(=O)c1 |  | 17.8 µM (active)
17 | Cc1nc2nc(SCC(=O)NC3CCC(C)CC3)nn2c(C)c1Cc1ccccc1Cl (stereo unspecified) | -5.16% (inactive) | 
18 | CC1(C)OC2CC(=O)OC[C@@]23C1CC(=O)[C@]1(C)C3CC[C@@]2(C)C(c3ccoc3)OC(=O)C3O[C@@]321 (stereo partly specified) | -16.2% (inactive) | 
19 | Cc1ccc(-n2c(SCC(=O)NCCC3=CCCCC3)nc3n[nH]c(C)c3c2=N)cc1Cl | -5.74% (inactive) | 
20 | Cc1cccc(C(=O)Nc2ccc(-c3nc4ccccc4s3)c(C)c2)c1 | 7.67% (inactive) | 
21 | CCOc1cc(/C=N/n2cnnc2)c(Br)cc1O | 27.6% (inactive) | 

Row | SMILES | activity change, negative = inhibition | Potency
22 | Cc1ccc(-c2ncc(Cl)cc2-c2ccc(S(C)(=O)=O)cc2)cn1 | 5.57% (inactive) | 
23 | Cc1c(Cl)cccc1NC(=O)C1CCCN(c2ncnc3onc(C)c23)C1 (stereo unspecified) | -6.23% (inactive) | 
24 | COc1ccc(S(=O)(=O)NCc2cccn2Cc2cccc(C)c2)cc1Cl | -10.6% (inactive) | 
25 | CC(C)c1ccc(NS(=O)(=O)c2ccc3[nH]cc(C(=O)NC4CCCC4)c(=O)c3c2)cc1 | -9.07% (inactive) | 
26 | COCCCn1c(SCC(=O)NC2CCCC2)nnc1-c1ccccc1 | -2.76% (inactive) | 
27 | COc1ccc(Br)cc1CNC(=O)c1cc(=O)[nH]c2ccc(S(=O)(=O)N3CCCC3)cc12 | -6.81% (inactive) | 
28 | CCN(C(=O)COC(=O)/C=C/c1nc2ccccc2s1)C1CCS(=O)(=O)C1 (stereo unspecified) | -13.8% (inactive) | 
29 | CCC(C)C(N)C1=NC(C(=O)NC(CC(C)C)C(=O)NC(CCC(=O)O)C(=O)NC(C(=O)NCCCCC2NC(=O)C(CC(N)=O)NC(=O)C(CC(=O)O)NC(=O)C(Cc3cnc[nH]3)NC(=O)C(Cc3ccccc3)NC(=O)C(C(C)CC)NC(=O)C(CCCN)NC2=O)C(C)CC)CS1 (stereo not drawn) (cyclo(DNK([Ile-Glu-Leu-X1])[Orn]IFH); configuration not given here) | 5.57% (inactive) | 
30 | C[C@@H]1C[C@H]2[C@@H]3C[C@H](F)C4=CC(=O)C=C[C@@]4(C)[C@]3(F)[C@H](O)C[C@]2(C)[C@@]1(O)C(=O)CO | 0.486% [at 20 µM] (inactive) | 
31 | O=c1oc2ccccc2cc1-c1csc(Nc2ccc(O)cc2)n1 |  | 2.82 µM (active)
32 | COc1cc(Cl)c(C)cc1NC(=O)CCc1nc2cccnc2n1Cc1cccs1 | 0.67% (inactive) | 
33 | Cc1cc(NC(=O)c2cccc(Cl)c2)ccc1-c1cc2ccccc2oc1=O | -8.99% (inactive) | 
34 | O=C1CSC(=S)N1/N=C/c1ccc(O)c([N+](=O)[O-])c1 | -1.11% (inactive) | 
35 | COc1ccc(OC)c([C@H](O)CNC(=O)CN)c1 | -13.6% [at 20 µM] (inactive) | 
36 | CC1(C)O[C@@H]2C[C@@H]3[C@H]4C[C@@H](F)C5=CC(=O)C=C[C@]5(C)[C@@]4(F)[C@@H](O)C[C@]3(C)[C@]2(C(=O)CO)O1 | -9.75% (inactive) | 
37 | CCC(C)C1OC2(C=CC1C)CC1CC(C/C=C(/C)C(OC3CC(OC)C(OC4CC(OC)C(NC(C)=O)C(C)O4)C(C)O3)C(C)/C=C\C=C3\COC4C(O)C(C)=CC(C(=O)O1)C34O)O2 (stereo unspecified) | -26.7% (inactive) | 
38 | CCOC(=O)c1ccc(NC(=O)CSc2nc3c([nH]c4ccccc43)c(=O)n2C)cc1 | -2.03% (inactive) | 
39 | COc1ccc2c(c1)c(=O)c(S(=O)(=O)c1ccc(F)cc1)cn2CC(=O)Nc1ccc(C)cc1C | 4.91% (inactive) | 
40 | CCOc1cccc2c1N[C@@H](c1ccc(C(=O)O)cc1)[C@H]1CC=C[C@@H]21 |  | 3.98 µM (active)
41 | O=C(Nc1ccc(O)cc1)c1ccccc1O | 18.9% (inactive) | 
